Source: PubChem BioAssay (EPA / NIEHS)
Inconclusive results are not listed. Active and inactive are the calls of the source. Rule for the calls, unless noted: active = hit-call score of the fitted dose curve at least 0.9, where 1 is the maximum; inactive = score below 0.9.

Key:
[1] = TOX21_p53_BLA_p2_viability: Viability Assessment in the Tox21 HCT-116 p53 Agonism Beta-lactamase Assay, Phase 2 (AID 2283591; active = hit-call score of the fitted dose curve at least 0.9, where 1 is the maximum;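 note: compound exposure lasted 16 h at 37 °C; actives lower the ATP signal meaning cytotoxicity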)
In short: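 HCT-116 p53-bla cells (4000/well) rested 5 h at 37C, then received compounds in DMSO (217-fold dilution) for 16 h at 37C, 5% CO2. After the CCF4 read, CellTiter-Glo was added; ATP luminescence was read after 30 min at room temperature.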

[2] = TOX21_p53_BLA_p3_viability: Viability Assessment in the Tox21 HCT-116 p53 Agonism Beta-lactamase Assay, Phase 3 (AID 2283593; active = hit-call score of the fitted dose curve at least 0.9, where 1 is the maximum;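 note: cells exposed to compound for 16 h before reading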)
In short: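 HCT-116 cells (4000/well) rested 5 h at 37C, then got DMSO compounds by pin tool (217-fold dilution) for 16 h at 37C, 5% CO2. After the bla read, CellTiter-Glo was added and luminescence read at 30 min, room temperature.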

[3] = target: Cellular tumor antigen p53 (Homo sapiens) (UniProt P04637); assay: TOX21_p53_BLA_p3_ratio: Tox21 HCT-116 p53 Agonism Beta-lactamase Assay, Ratio, Phase 3 (AID 2283596; active = hit-call score of the fitted dose curve at least 0.9, where 1 is the maximum)
Sequence of Cellular tumor antigen p53 (Homo sapiens) (P04637 whole entry, looked up): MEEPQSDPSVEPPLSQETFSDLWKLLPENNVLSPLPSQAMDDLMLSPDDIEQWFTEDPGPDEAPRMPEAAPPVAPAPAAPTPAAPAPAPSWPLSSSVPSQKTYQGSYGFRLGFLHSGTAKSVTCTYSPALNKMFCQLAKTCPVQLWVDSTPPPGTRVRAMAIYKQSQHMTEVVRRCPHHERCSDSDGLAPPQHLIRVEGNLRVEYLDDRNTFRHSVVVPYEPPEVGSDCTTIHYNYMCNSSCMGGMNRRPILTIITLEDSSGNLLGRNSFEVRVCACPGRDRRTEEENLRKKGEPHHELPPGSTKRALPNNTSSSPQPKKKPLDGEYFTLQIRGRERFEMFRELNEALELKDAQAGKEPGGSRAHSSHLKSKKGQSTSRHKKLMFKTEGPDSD
In short: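 HCT116 p53-bla cells (4000/well) given compound in DMSO (217-fold dilution) after 5 h, incubated 16 h at 37C. CCF4-AM substrate 2 h at room temperature; 460/530 nm emission ratio, gain fitted against DMSO.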

[4] = TOX21_p53_BLA_p4_viability: Viability Assessment in the Tox21 HCT-116 p53 Agonism Beta-lactamase Assay, Phase 4 (AID 2283597; active = hit-call score of the fitted dose curve at least 0.9, where 1 is the maximum;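 note: hits lower the luminescence signal meaning cytotoxicity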)
In short: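 Luminescent ATP readout (CellTiter-Glo, 30 min, room temperature) in the same wells as the p53 bla ratio. HCT116 cells were treated for 16 h at 37C with DMSO-dissolved compounds.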

[5] = target: Cellular tumor antigen p53 (Homo sapiens) (UniProt P04637); assay: TOX21_p53_BLA_p5_ratio: Tox21 HCT-116 p53 Agonism Beta-lactamase Assay, Ratio, Phase 5 (AID 2283599; active = hit-call score of the fitted dose curve at least 0.9, where 1 is the maximum)
In short: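 HCT-116 cells carrying a p53-inducible beta-lactamase reporter were seeded at 4000 cells/well and dosed after 5 h with compound in DMSO (217-fold dilution). After 16 h at 37C, CCF4-AM substrate was added for 2 h, and the 460/530 nm emission ratio was scored as gain-of-signal versus DMSO.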

[6] = TOX21_p53_BLA_p5_viability: Viability Assessment in the Tox21 HCT-116 p53 Agonism Beta-lactamase Assay, Phase 5 (AID 2283600; active = hit-call score of the fitted dose curve at least 0.9, where 1 is the maximum)
In short: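 Seeded cells (4000/well) settle 5 h before compound addition. Plates then incubate 16 h at 37C, receive FRET substrate for 2 h, and finally CellTiter-Glo, with luminescence measured after a 30 min room-temperature incubation.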

[7] = target: Cellular tumor antigen p53 (Homo sapiens) (UniProt P04637); assay: TOX21_p53_BLA_p4_ratio: Tox21 HCT-116 p53 Agonism Beta-lactamase Assay, Ratio, Phase 4 (AID 2283601; active = hit-call score of the fitted dose curve at least 0.9, where 1 is the maximum)
In short: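 HCT116 cells carrying an inducible beta-lactamase reporter were plated at 4000 cells/well, rested 5 h, then exposed to compounds in DMSO (217-fold dilution) for 16 h at 37C. CCF4-AM substrate was loaded 2 h at room temperature; 460/530 nm emission ratio scored gain-of-signal versus DMSO.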

[8] = CCTE_Shafer_MEA_dev_firing_rate_mean: CCTE's Neural Network Formation Assay for Mean Firing Rate, Shafer Lab (AID 2284031)
In short: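 Primary rat cortical neurons on 48-well, 16-electrode MEAs (PEI-coated, laminin at plating), exposed from day 0 with compound renewed at DIV 5 and 9. Spikes recorded DIV 5, 7, 9, 12; well-mean firing rate collapsed to trapezoidal AUC, loss-of-signal vs DMSO.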

[9] = CCTE_Shafer_MEA_dev_per_burst_spike_percent: CCTE's Neural Network Formation Assay for Percent of Spikes in a Burst, Shafer Lab (AID 2284032);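 note: fitted as a decrease in burst spike percentage below DMSO baseline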
In short: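 Rat primary cortical neurons on 16-electrode MEA wells, dosed from plating day 0 for 12 days with renewal on DIV 5 and 9; spikes-in-bursts percentage averaged over bursting electrodes, collapsed as AUC across days 5, 7, 9, 12; loss direction versus DMSO.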

[10] = CCTE_Shafer_MEA_dev_active_electrodes_number: CCTE's Neural Network Formation Assay for Number of Active Electrodes, Shafer Lab (AID 2284040; active = hit-call score of the fitted dose curve at least 0.9, where 1 is the maximum;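 note: potency for loss of active electrodes versus DMSO so lower counts are hits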)
In short: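 Rat cortical primary cultures, 1.5 x 10^5 cells/well, PEI-coated MEA, laminin drop. Continuous exposure DIV 0–12; full media/compound change DIV 5, 9. Readout: electrodes with mean firing ≥5 spikes/min; AUC across days; loss vs DMSO.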

[11] = CCTE_Shafer_MEA_dev_burst_rate: CCTE's Neural Network Formation Assay for Burst Rate, Shafer Lab (AID 2284042)
In short: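 Developmental network assay measuring how 12-day exposure of rat cortical neuron cultures alters bursting on extracellular MEA recordings. Values are AUC of well-mean burst rate across four recording days, relative to DMSO vehicle.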

[12] = CCTE_Shafer_MEA_dev_bursting_electrodes_number: CCTE's Neural Network Formation Assay for Number of Bursting Electrodes, Shafer Lab (AID 2284043; active = hit-call score of the fitted dose curve at least 0.9, where 1 is the maximum;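 note: potency is for loss of bursting electrodes relative to DMSO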)
In short: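 Primary rat cortical neurons were cultured on PEI-coated 48-well MEA plates (16 electrodes/well) and exposed from plating through day 12, with compound renewed at feeds on DIV 5 and 9. Electrodes bursting ≥1 per 2 min were counted on DIV 5, 7, 9, 12; trapezoidal AUC taken.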

[13] = CCTE_Shafer_MEA_dev_per_burst_interspike_interval: CCTE's Neural Network Formation Assay for Burst Interspike Interval, Shafer Lab (AID 2284044);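 note: mean spike spacing inside bursts as AUC over recordings on days 5 7 9 12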
In short: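 Spontaneous activity of maturing rat cortical networks is recorded on DIV 5, 7, 9 and 12 under chronic compound exposure beginning at plating. Endpoint: burst interspike interval well-mean, collapsed into trapezoidal AUC and fitted in the negative direction relative to DMSO.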

[14] = CCTE_Shafer_MEA_dev_burst_duration_mean: CCTE's Neural Network Formation Assay for Mean Burst Duration, Shafer Lab (AID 2284045)
In short: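 Primary rat cortical neurons on PEI-coated 16-electrode MEA wells, exposed from plating through day 12 with compound renewed at DIV 5 and 9; spontaneous activity recorded days 5, 7, 9, 12. Well-mean burst duration collapsed as trapezoidal AUC, fitted for loss versus DMSO.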

[15] = CCTE_Shafer_MEA_dev_interburst_interval_mean: CCTE's Neural Network Formation Assay for Mean Interburst Interval, Shafer Lab (AID 2284046);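 note: well-mean interburst interval of bursting electrodes as AUC over four recording days; curve fitted for decrease in interburst interval relative to DMSO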
In short: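 Network formation assay in primary rat cortical cultures, exposed from DIV 0 to 12. Mean interburst interval per well, integrated as AUC over four recordings.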

[16] = CCTE_Shafer_MEA_dev_inter_network_spike_interval_mean: CCTE's Neural Network Formation Assay for Mean Inter-network Spike Interval, Shafer Lab (AID 2284047)
In short: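 Compound was given at plating to primary rat cortical neurons and renewed with full medium changes on DIV 5 and 9. Extracellular activity was recorded on days 5, 7, 9, 12; AUC values were fitted for loss relative to DMSO control.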

[17] = CCTE_Shafer_MEA_dev_network_spike_number: CCTE's Neural Network Formation Assay for Number of Network Spikes, Shafer Lab (AID 2284048);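 note: synchronized bursts across electrodes counted on days 5 7 9 12 and integrated as AUC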
In short: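 Primary rat cortical neurons were seeded at 1.5 x 10^5 cells/well on PEI-coated 16-electrode MEA wells with laminin, exposed from plating day 0, compound renewed at DIV 5 and 9. Network spikes were recorded on days 5, 7, 9, 12 and summarized as trapezoidal AUC versus DMSO.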

[18] = CCTE_Shafer_MEA_dev_spike_duration_mean: CCTE's Neural Network Formation Assay for Mean Spike Duration, Shafer Lab (AID 2284051);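 note: mean network spike duration pooled as area under curve over DIV 5 to 12 recordings; potency for a decrease in mean network spike duration versus DMSO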
In short: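 With DMSO as baseline, loss of mean network spike duration was scored from extracellular recordings of rat cortical neurons on MEA plates. Exposure spanned plating to DIV 12; the four recording days were collapsed into one AUC value.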

[19] = CCTE_Shafer_MEA_dev_network_spike_duration_std: CCTE's Neural Network Formation Assay for Standard Deviation of Network Spike Duration, Shafer Lab (AID 2284052);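 note: area under curve of spike duration SD across recording days 5 to 12; hits are decreases in network spike duration SD versus DMSO vehicle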
In short: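 Developing networks of rat cortical neurons were exposed over twelve days in vitro on 48-well MEA plates. Trapezoidal AUC of recordings (DIV 5–12) was analysed for signal loss relative to DMSO vehicle.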

[20] = CCTE_Shafer_MEA_dev_per_network_spike_spike_number_mean: CCTE's Neural Network Formation Assay for Mean Number of Spikes in a Network Spike, Shafer Lab (AID 2284053);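 note: fitted as decrease in spikes per network spike relative to DMSO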
In short: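 First, rat cortical cells (1.5 x 10^5/well) were seeded onto MEA wells; second, dosing began at plating and was refreshed on DIV 5 and 9; finally, network-spike spike counts across DIV 5–12 were summarized as AUC.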

[21] = CCTE_Shafer_MEA_dev_per_network_spike_spike_percent: CCTE's Neural Network Formation Assay for Percent of Spikes in a Network Spike, Shafer Lab (AID 2284054)
In short: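 Primary rat cortical neurons on 16-electrode MEA wells (PEI-coated, laminin at plating), exposed from day 0 with renewal at DIV 5 and 9; spikes within 0.05 s of network-spike peaks over total spikes, AUC across days 5, 7, 9, 12.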

[22] = UKN5_HCS_SBAD2_cell_viability: Viability Assessment in the University of Konstanz (UKN) Leist Lab Neurite Outgrowth Assay in human iPSC-derived immature Dorsal Root Ganglia Neurons (UKN5) (AID 2284056)
In short: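 iPSC-derived immature peripheral neurons (SBAD2) seeded on Matrigel with CHIR99021, SU5402 and DAPT, dosed 1 h later for 24 h. Viability from Hoechst H-33342 and calcein-AM live staining, high-content imaging; bidirectional fit versus DMSO.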

Measured: AC50

Brc1ccc(Oc2cc(Br)c(Br)cc2Br)c(Br)c1
active: [9] 13.2 µM | [10] 14.1 µM | [12] 13.6 µM | [18] 10 µM | [20] 10 µM | [21] 13.5 µM
inactive: all other assays above
